Screening results from PubChem.
DT40 TDP1 no CPT = qHTS for Inhibitors of human tyrosyl-DNA phosphodiesterase 1 (TDP1): qHTS in cells in absence of CPT; Potency, µM (top dose mostly 46.2 µM), actives largely listed as inhibitors; DT40 Tdp1-/- hTDP1 cells, no CPT, ATP luminescence, 48 h; AID 686978, 2013; 15% of 420,000 active; note: nearly all actives have a fitted effect of over 55% in size
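DT40 Tdp1-/-;hTDP1 cells, no CPT (DMSO vehicle only), 400 cells/well; compounds pin-transferred; ≥48 hr, 37 °C; CellTiter-Glo 30 min RT dark, luminescence read.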
ELG1 repair inh = ELG1-dependent DNA repair inhibition. 2.3% of 330,000 active. HEK293T ELG1-luciferase reporter, luminescence, 16 h; DNA damage induced by 5-fluorouridine. Potency, µM (titrated, usually from 46.1 µM), actives largely listed as inhibitors. AID 504467; note: nearly all actives have a fitted effect of over 55% in size
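5-Fluorouridine DNA damage + compound/DMSO, 2,000 cells/well, 16 h, 37 °C/5% CO2. ONE-Glo, 30 min RT, luminescence. Readout = decrease in reporter signal.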
TDP1 block = TDP1 (human) enzyme inhibition; Q9NUW8; recombinant TDP1, AlphaScreen DNA substrate cleavage; Potency, µM (series often up to 130 µM), usual class: inhibitors; 0.28% of 350,000 active; note: nearly all actives have a fitted effect of over 40% in size
Target sequence (Q9NUW8 whole entry, looked up): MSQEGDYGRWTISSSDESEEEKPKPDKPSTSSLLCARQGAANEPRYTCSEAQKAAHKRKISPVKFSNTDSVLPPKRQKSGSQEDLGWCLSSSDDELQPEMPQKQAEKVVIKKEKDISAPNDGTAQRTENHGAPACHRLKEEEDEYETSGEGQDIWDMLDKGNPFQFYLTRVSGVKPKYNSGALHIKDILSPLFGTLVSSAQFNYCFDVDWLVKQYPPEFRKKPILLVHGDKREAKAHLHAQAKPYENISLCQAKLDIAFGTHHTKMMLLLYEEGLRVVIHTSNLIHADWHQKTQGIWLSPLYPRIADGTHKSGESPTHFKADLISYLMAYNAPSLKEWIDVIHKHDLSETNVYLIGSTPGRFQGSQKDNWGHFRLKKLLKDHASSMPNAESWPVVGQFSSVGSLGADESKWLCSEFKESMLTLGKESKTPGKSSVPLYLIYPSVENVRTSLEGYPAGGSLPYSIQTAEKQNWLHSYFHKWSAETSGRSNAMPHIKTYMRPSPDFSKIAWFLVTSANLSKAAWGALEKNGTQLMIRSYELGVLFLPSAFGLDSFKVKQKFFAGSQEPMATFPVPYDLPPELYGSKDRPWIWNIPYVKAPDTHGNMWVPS
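Enzyme-compound mixtures sat 15 min at room temperature, followed by a 5 min reaction with 15 nM final substrate and 10 min with AlphaScreen beads. Recombinant human Tdp1 was used at 1 nM final.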
Giardia killer = Giardia lamblia killing. activity change, % at 7.66 µM, hits read low. Giardia lamblia trophozoite viability. AID 540267. 0.15% of 340,000 active; in the data active = activity change below about -80%; inconclusive = between about -30% and that limit;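 note: parasites exposed to compound for two days anaerobically before the ATP read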
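Anaerobic 48 hrs incubation at 37 deg C of 100 trophozoites/well with test compounds; ATPLite 1-Step luminescence, 15-30 min RT, reports cellular ATP as viability.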
IL1B secr inh = blocks inflammasome-driven IL-1 beta release; THP-1 LPS/ATP IL-1B secretion, AlphaLISA, 16 h; active compounds read low; activity change, % at 57.5 µM; 4.7% of 360,000 active; in the data active = activity change below about -50%; inconclusive = mostly about -30% to -49%
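THP-1 cells pretreated 1 hr with compounds (up to 57.5 uM final), then stimulated with LPS (250 ng/mL final) plus ATP (1.25 mM final); secreted IL-1B measured by AlphaLISA after 16 hr, decreased signal indicating inhibition.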
DT40 TDP1 CPT = DT40-hTDP1 cell growth loss with CPT; chicken DT40 Tdp1-/-;hTDP1 cells + 20 nM CPT, ATP luminescence, 48 h; Potency, µM (titrated, usually from 46.2 µM), actives largely listed as inhibitors; 12% of 420,000 active; note: nearly all actives have a fitted effect of over 55% in size
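Chicken DT40 Tdp1-/- cells stably complemented with human TDP1 were seeded at 400 cells/well in medium containing 20 nM camptothecin, exposed to pin-transferred compounds, and grown at 37 °C for at least 48 hr. Viability was read as ATP luminescence.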
Numbers stand for hits; . = inactive; ? = inconclusive; / = no result shown; ! = repeats disagree; [ ] = another dose, or the depositor's remark. In the library only some 19% were active in any assay of this set; here they are far more common. Unless noted, calls come from the whole dose curve; as a rule, active = well fitted curve in the direction sought with a large enough effect; inconclusive = small, poorly fitted or top-dose-only effect, or another doubt; inactive = no such curve, though single readings can be large; an effect the other way counts as inactive or inconclusive.

SMILES | DT40 TDP1 no CPT | ELG1 repair inh | TDP1 block | Giardia killer | IL1B secr inh | DT40 TDP1 CPT
CCCCOc1ccc(C(=O)NCCc2csc(-c3ccc(OC)cc3)n2)cc1 | 4.11µM | / | . | / | / | 4.61µM
C=CCNC(=O)c1c(N)n(Cc2ccco2)c2nc3ccccc3nc12 | 14.6µM | ? | . | . | . | 7.31µM
O=C(O)C1=CCCN(CCOC(c2ccc(C(F)(F)F)cc2)c2ccc(C(F)(F)F)cc2)C1 | . | / | . | / | / | ?
COc1cccc(-n2c(/C=C/c3ccccc3O)nc3ccccc3c2=O)c1 | 25.9µM | / | .[12.3 µM] | / | / | ?
CC(=O)Nc1ccccc1OC(=O)N(C)C | . | . | . | . | . | .
Nc1c(C(=O)NCCc2ccccc2)c2nc3ccccc3nc2n1CCN1CCOCC1 | 16µM | ? | . | . | -86 | 21µM
COc1ccc(OC)c(CN2CCN(C(=O)COc3cccc(C)c3)CC2)c1 | ? | . | . | . | . | 26µM
COc1ccc(Cn2c(=O)oc3ccc(C)cc32)cc1OC | 18.4µM | . | . | . | . | 14.6µM
O=C1Nc2ccccc2/C1=C/c1nc2ccccc2c(=O)n1-c1ccc(O)cc1 | ? | 18µM | . | . | / | ?
CNC(=O)Oc1ccc(-c2cn3cc(Cl)ccc3n2)cc1 | ? | ? | . | -86 | ? | 21µM
C[C@@H]1[C@H](O)[C@@H](C)/C=C/C=C/CC/C=C/C=C/C=C/C=C/[C@H](O[C@H]2O[C@@H](C)[C@H](O)[C@@H](N)[C@H]2O)CC2O[C@](O)(C[C@@H](O)[C@H](O)CC[C@@H](O)C[C@@H](O)C[C@@H](O)CC(=O)O[C@H]1C)C[C@H](O)[C@H]2C(=O)O | . | / | / | / | / | .
CCC1(CCC(C)C)C(=O)NC(=O)NC1=O | . | / | / | / | / | ?
O=c1c2ccccc2nc(/C=C/c2ccc(O)c(O)c2)n1-c1ccccc1 | 26µM | ? | / | . | . | ?
CCOc1ccc(CC2(CCc3ccncc3)C(=O)NC(=O)NC2=O)cc1 | ? | . | . | . | . | .
C[C@H]1[C@@H]2Cc3ccc(O)cc3[C@@]1(C)CCN2C | . | / | / | / | / | .
Cc1ccc([N+](=O)[O-])cc1C | / | / | . | / | / | /
C[C@H]1C[C@@H]2[C@H]([C@@H](O)C[C@@]3(C)[C@H]2CC[C@]3(O)C(=O)COC(=O)CCC(=O)O)[C@@]2(C)C=CC(=O)C=C12 | . | / | / | / | / | ?
NC(=O)NNc1ccccc1 | ? | / | . | / | / | ?
CCOC(=O)c1cnc2c(ccc3ccccc32)c1Nc1ccc(N(C)C)cc1 | ? | / | / | / | / | 15µM
COc1ccc(-c2cnnn2-c2ccc(NC(=O)c3ccc(S(=O)(=O)N(C)C)cc3)cc2)cc1 | 18µM | / | . | / | / | 21µM
COC(=O)C1(O)CC2OC1(C)n1c3ccccc3c3c4c(c5c6ccccc6n2c5c31)C(=O)NC4 (stereo not given) | / | / | .[21 µM] | / | / | /
COc1ccc2c(c1)/C(=C/c1cnc[nH]1)C(=O)N2 | 1.2µM | ? | . | . | -111 | 2.6µM
CC(=O)[C@@H]1CC[C@H]2[C@@H]3CC[C@@H]4CC(=O)CC[C@]4(C)[C@H]3CC[C@]12C | / | / | . | / | / | /
COc1ccc(OCC(=O)N2CCN(C3CCC(c4ccccc4)CC3)CC2)cc1 (stereo not given) | 18µM | . | . | . | . | ?
CCN1CCN(c2ccc(N)cc2)CC1 | . | . | . | . | . | ?
SMILES | DT40 TDP1 no CPT | ELG1 repair inh | TDP1 block | Giardia killer | IL1B secr inh | DT40 TDP1 CPT
C[C@]12CC[C@H]3[C@@H](CCC4=CC(=O)CC[C@@]43C)[C@@H]1CC[C@@H]2O | . | . | . | . | . | .
Cc1cc(-c2nnn(CCCOC(C)(C)C)c2C)ccc1-c1cn(CCCOC(C)(C)C)nn1 | 6.5µM | / | / | / | . | 8.2µM
COc1cc2cc(c1Cl)N(C)C(=O)CC(OC(=O)C(C)N(C)C(C)=O)C1(C)OC1C(C)C1CC(O)(NC(=O)O1)C(OC)C=CC=C(C)C2 (stereo not given) | 0.13µM | / | / | ? | . | 0.0461µM
CCCc1c(-c2ccccc2F)ncn1CCc1ccccc1OC | 2.6µM | / | / | / | -70 | 3.7µM
CN1CCN(c2ncc3ncc(=O)n(C)c3n2)CC1 | . | / | / | / | / | .
O=C(COc1ccccc1Cl)N1CCCC(N2CCN(c3ccc(F)cc3)CC2)C1 (stereo not given) | ? | ? | . | . | ? | ?
CCC[C@@H]1CC2=CC(=O)CC[C@]2(C)[C@@H]2CC[C@@]3(C)[C@H](CC[C@]3(O)CCC(=O)O)[C@H]12 | . | / | ? | / | / | .
COc1ccc(-c2nc3ccc(C(=O)N4CCC5(CC4)OCCO5)cc3nc2-c2ccc(OC)cc2)cc1 | ? | 16µM | . | . | . | ?
CC(C)(O)[C@@H]1[C@H]2OC(=O)[C@@H]1[C@]1(O)C[C@H]3O[C@]34C(=O)O[C@H]2[C@@]14C (tested in a mixture with another compound) | . | / | . | / | / | .
Cc1cnc(SCc2ccccn2)nc1C1CCCN(C(=O)c2cccc(-c3cccc(F)c3)c2)C1 (stereo not given) | 16µM | / | / | / | / | .[9.04 µM]
C[C@]12CC[C@H]3C(=CCc4cc(O)ccc43)[C@@H]1CCC2=O | ? | ? | . | . | . | ?
Cc1ccc(NC(=O)CN2C(=O)CN=C(c3ccccc3)c3ccccc32)cc1Cl | ? | / | . | / | / | 23µM
C=CC(=O)OCC | / | / | . | / | / | /
COc1cc(OC)c(OC)cc1CNCCc1ccc(F)cc1 | 12µM | . | . | . | . | ?
CCNc1nc(NC(C)(C)C)nc(SC)n1 | . | / | / | . | . | ?
COc1ccccc1CN1CCN(C(=O)COc2cccc(C)c2)CC1 | 21µM! | . | . | . | . | ?
CC1(C)S[C@@H]2[C@H](N)C(=O)N2[C@H]1C(=O)O | .[9.04 µM] | / | / | / | / | .[9.04 µM]
CN1CCN(C(=O)COc2ccc(-c3nc4ccccc4s3)cc2)CC1 | 18µM | ? | . | ? | -60 | .
O=c1c2ccccc2nc(-c2ccco2)n1-c1nccs1 | ? | . | . | . | . | ?
